Screening data deposited in PubChem BioAssay by National Center for Advancing Translational Sciences (NCATS).
VP16 counter = counter-screen for ROR gamma inhibitors: Gal4-VP16 reporter. Drosophila S2 Gal4-VP16 UAS-luciferase, luminescence, 20 h. Potency, µM (doses to about 53.6 µM), hits mostly inhibitors. AID 2546. actives 3.5% (n = 310,000);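 further: Gal4-VP16 expression switched on by copper sulfate through the metallothionein promoter; nearly all actives have a fitted effect of over 50% in size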
RORgamma inh = blocks mouse ROR gamma transcriptional activity | Potency, µM (series often up to 53.6 µM), actives largely listed as inhibitors | actives 5.4% (n = 310,000) | Drosophila S2 Gal4-RORgamma UAS-luciferase reporter, 20 h | P51450 | AID 2551; further: nearly all actives have a fitted effect of over 60% in size
Target sequence (P51450 whole entry, looked up, the tested form may be a part): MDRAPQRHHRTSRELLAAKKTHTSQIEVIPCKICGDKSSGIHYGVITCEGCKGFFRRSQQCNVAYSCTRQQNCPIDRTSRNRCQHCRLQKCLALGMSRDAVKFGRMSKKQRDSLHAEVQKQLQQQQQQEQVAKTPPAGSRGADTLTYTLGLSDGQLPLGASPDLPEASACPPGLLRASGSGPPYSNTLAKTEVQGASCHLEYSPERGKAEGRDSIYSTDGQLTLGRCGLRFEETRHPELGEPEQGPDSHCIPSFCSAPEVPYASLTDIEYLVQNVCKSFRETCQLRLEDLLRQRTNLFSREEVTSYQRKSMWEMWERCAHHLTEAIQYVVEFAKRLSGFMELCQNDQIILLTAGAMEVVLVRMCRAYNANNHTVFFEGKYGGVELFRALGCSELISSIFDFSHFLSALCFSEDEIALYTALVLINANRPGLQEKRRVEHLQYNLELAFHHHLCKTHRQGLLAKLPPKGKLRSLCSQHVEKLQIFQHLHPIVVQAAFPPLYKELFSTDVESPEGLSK
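Read-out: Photinus luciferase luminescence; inhibitors lower reporter signal. Insect Schneider cells with Gal4-ROR gamma fusion under metallothionein promoter, UAS reporter; 700 uM final copper sulfate induction, 20 hr, ambient temperature.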
Luc counter = Kinase-Glo luciferase inhibition (counter-screen); Q27757; Kinase-Glo luciferase, ATP luminescence, 8 min; Potency, µM (highest dose often 38.3 µM), usual class: inhibitors; actives 0.28% (n = 200,000); AID 1379; further: nearly all actives have a fitted effect of over 60% in size
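Substrate mix (final 50 mM imidazole pH 7.2, 50 mM KCl, 7 mM MgCl2, 10 uM ATP, 0.01% Tween 20, 0.05% BSA) plus pin-tool compound, then Kinase-Glo detection mix; 8 min ambient, luminescence read.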
A number is an active result; [ ] = dose if it differs, or a comment. In the library only some 6.2% were active in any assay of this set; here they are far more common. The call rests on the fitted dose curve; in most records, active means well fitted curve in the direction sought with a large enough effect; inconclusive means small, poorly fitted or top-dose-only effect, or another doubt; inactive means no such curve, though single readings can be large; an effect the other way counts as inactive or inconclusive.

Results for CC(Oc1ccc(Cl)cc1Cl)C(=O)N(C)c1ccccc1 (stereo unspecified) ?
VP16 counter: inactive; RORgamma inh: inactive; Luc counter: inactive

How did CCCCCC(=O)NC(=S)Nc1ccc(N2CCCCC2)c(Cl)c1 do in these assays?
VP16 counter: 7.1µM; RORgamma inh: 1.6µM

Results for O=c1cnc(-c2ccc(Cl)cc2)cn1O ?
VP16 counter: inconclusive; RORgamma inh: inconclusive; Luc counter: inactive

How did CCC(Sc1nc2ccccc2o1)C(=O)O (stereo unspecified) do in these assays?
VP16 counter: inactive; RORgamma inh: inactive; Luc counter: inactive

How did N#C/C(=C\c1cccc(O)c1)C(=O)N1CCCCC1 do in these assays?
VP16 counter: inactive; RORgamma inh: inactive[1.91 µM]

What do the screens show for `COC(=O)c1ccc(Oc2nc(C)cc(Oc3ccccc3)n2)cc1`?
VP16 counter: inactive; RORgamma inh: inconclusive; Luc counter: inactive

How did Cc1cc(Cl)ccc1NC(=S)Nc1cccnc1 do in these assays?
VP16 counter: inconclusive; RORgamma inh: 12.6µM; Luc counter: inactive

How did CC12CCC(C/C1=N\N=C1\NC(=O)/C(=C\c3ccc(Cl)cc3)S1)C2(C)C (stereo unspecified) do in these assays?
VP16 counter: 10µM; RORgamma inh: inconclusive; Luc counter: inactive

What do the screens show for `CC(NC(=O)CN1CCCC1)c1ccccc1` (stereo unspecified)?
VP16 counter: inactive; RORgamma inh: inactive

Results for COc1ccccc1C(=O)NC1CCN(C(=O)Nc2ccc(C)cc2)CC1 ?
VP16 counter: inactive; RORgamma inh: inactive

How did COc1ccc(C(C)(C)C)cc1NC(=S)NCCN1CCOCC1 do in these assays?
VP16 counter: inactive; RORgamma inh: inactive

How did CCCC(=O)NC(=S)Nc1cccc(C(C)=O)c1 do in these assays?
VP16 counter: inconclusive; RORgamma inh: 10µM; Luc counter: inactive

Results for O=Cc1ccccc1C=O ?
VP16 counter: inactive; RORgamma inh: inactive[10 µM]

What do the screens show for `Cc1n[nH]c(=S)n(/N=C/c2cccc([N+](=O)[O-])c2)c1=O`?
VP16 counter: inactive; RORgamma inh: inactive

How did Cc1ccc(CC(=O)Nc2nc3ccccc3[nH]2)cc1C do in these assays?
VP16 counter: inactive; RORgamma inh: 3.2µM; Luc counter: inactive

What do the screens show for `CCc1ccc(NC(=S)Nc2cccc(OC)c2)cc1`?
VP16 counter: inconclusive; RORgamma inh: 7.94µM; Luc counter: inactive

How did CCc1ccccc1N(CC(=O)NC(C)(C)C)C(=O)CCC(=O)Nc1ccccn1 do in these assays?
VP16 counter: inactive; RORgamma inh: inactive

How did CCCNC(=O)Nc1nnc(C2CC2)s1 do in these assays?
VP16 counter: inactive; RORgamma inh: inactive

How did CC(=O)c1ccc(NC(=S)NNC(=O)NC2CCCCC2)cc1 do in these assays?
VP16 counter: inconclusive; RORgamma inh: inconclusive; Luc counter: inactive

What do the screens show for `Clc1ccc(-c2nc3ccccc3n2OCc2ccccc2)cc1`?
VP16 counter: inactive; RORgamma inh: inactive; Luc counter: inactive

What do the screens show for `Cc1noc(C)c1-c1cc(N(C)C)ncn1`?
VP16 counter: inactive; RORgamma inh: inactive; Luc counter: inactive

Results for COC(=O)c1c(NC(=S)NC(=O)c2ccco2)sc2c1CCCC2 ?
VP16 counter: inconclusive; RORgamma inh: 2.5µM; Luc counter: inactive

Results for Cc1c(Cl)c([N+](=O)[O-])nn1CC(=O)Nc1ccc2c(c1)OCO2 ?
VP16 counter: inactive; RORgamma inh: inactive[10 µM]; Luc counter: inactive

What do the screens show for `Cc1ccc(CNC(=O)C2CCC(=O)N(CCc3cccc(F)c3)C2)cc1` (stereo unspecified)?
VP16 counter: inactive; RORgamma inh: inactive

How did Cc1cc(C)n(-c2nc3ccccc3c(=O)n2OCC(=O)OCc2ccccc2)n1 do in these assays?
VP16 counter: 2.5µM; RORgamma inh: 0.56µM; Luc counter: inactive

Results for COc1ccc(C2SCC(=O)N2CCc2ccc(OC)c(OC)c2)cc1 (stereo unspecified) ?
VP16 counter: 2.8µM; RORgamma inh: inconclusive; Luc counter: inactive

How did O=C(Cn1nc(C(=O)O)c2ccccc2c1=O)Nc1ccccc1C(F)(F)F do in these assays?
VP16 counter: inactive; RORgamma inh: inactive

How did CCCN1CNc2c(c(=O)[nH]c(=S)n2CCc2ccccc2)C1 do in these assays?
VP16 counter: inactive; RORgamma inh: inactive; Luc counter: inactive

What do the screens show for `Cc1ccccc1N=Nc1c(C)[nH]n(-c2ccccc2)c1=O`?
VP16 counter: inactive; RORgamma inh: inactive; Luc counter: inactive

Results for Cc1ccc(N(CC(O)CN2C(=O)NC(C)(C)C2=O)S(=O)(=O)c2ccc([N+](=O)[O-])cc2)cc1 (stereo unspecified) ?
VP16 counter: inactive; RORgamma inh: inactive

How did CCOc1ccc(S(=O)(=O)N/N=C\c2ccc3c(c2)OCO3)cc1 do in these assays?
VP16 counter: inactive; RORgamma inh: inactive

What do the screens show for `Cc1noc(C)c1-c1cc(NC2CC2)ncn1`?
VP16 counter: inactive; RORgamma inh: inconclusive; Luc counter: inactive

How did CCn1c(SCC(=O)N2CCC(C(N)=O)(N3CCCCC3)CC2)nnc1-c1ccccc1 do in these assays?
VP16 counter: inactive; RORgamma inh: inconclusive; Luc counter: inactive

Results for Cc1ccc(NC(=O)N2CCc3ccccc32)cc1 ?
VP16 counter: 10µM; RORgamma inh: inconclusive; Luc counter: inconclusive

Results for COc1ccc(-c2nnc(NC(=O)c3ccc4c(c3)OCCO4)o2)cc1 ?
VP16 counter: 1.3µM; RORgamma inh: 1.1µM

Results for O=C(c1cc(F)c(F)cc1Cl)N1CCN(CCc2ccccc2)CC1 ?
VP16 counter: inactive; RORgamma inh: inactive[1.91 µM]

Results for COc1ccccc1/C=C/C(=O)c1c2c(c(C)[nH]c1=O)CCCC2 ?
VP16 counter: 4.5µM; RORgamma inh: 5.6µM; Luc counter: inactive

How did Cc1ccc(C)c(NC(=S)NC(C)C(c2ccccc2)N2CCN(C)CC2)c1 (stereo unspecified) do in these assays?
VP16 counter: inactive; RORgamma inh: 12.6µM; Luc counter: inactive

How did O=C(CCc1c[nH]c2ccccc12)OCc1cccc([N+](=O)[O-])c1 do in these assays?
VP16 counter: inactive; RORgamma inh: inactive

How did Cc1ccc(N=C2NC(=O)CS2)cc1 do in these assays?
VP16 counter: inactive; RORgamma inh: inactive; Luc counter: inactive

Results for COc1ccc(O)c(CNc2ccccc2F)c1 ?
VP16 counter: inactive; RORgamma inh: inactive; Luc counter: inactive

What do the screens show for `Cc1ccc(Nc2nc(NCc3ccco3)c3ccccc3n2)cc1`?
VP16 counter: inactive[10 µM]; RORgamma inh: inconclusive; Luc counter: inactive

What do the screens show for `O=C1CC(C(=O)Nc2ccccc2)S/C(=N\N=C\c2ccco2)N1` (stereo unspecified)?
VP16 counter: inactive; RORgamma inh: inactive; Luc counter: inactive

What do the screens show for `Fc1ccccc1C1c2cccn2CCN1C(=S)Nc1ccc(Br)cc1` (stereo unspecified)?
VP16 counter: inactive; RORgamma inh: inconclusive; Luc counter: inactive
